From PubChem BioAssay
KB-3-1 tox = KB-3-1 parental cell cytotoxicity. KB-3-1 viability, CellTiter-Glo ATP luminescence, 72 h. AID 1347075. Potency, µM (titrated, usually from 46.1 µM), actives largely listed as cytotoxic. hit rate 1.4% among 400,000; also: % is scaled to controls: 0 for no effect and ±100 for the full control effect; nearly all actives have a fitted effect of over 60% in size
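Parental KB-3-1 viability, qHTS format: 72 h compound exposure, 37 °C; CellTiter-Glo; media-only wells and DMSO plates as controls; concentration-effect fits on corrected data.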
HepG2 tox = counter-screen for TGF-b inhibitors: cytotoxicity in HepG2 cells; HepG2 CAGA-GFP viability, ATP luminescence, 18 h; Potency, µM (highest dose often 46.1 µM), for inactives: at the top dose activity change, negative = cytotoxicity, hits mostly cytotoxic; hit rate 0.76% among 410,000; AID 588856
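HepG2 CAGA-GFP cells (1000/well, DMEM with 1% FBS) received compound, then TGF-beta at 500 pg/mL final, and were incubated 18 hours at 37 degrees C. Viability was read by CellTiter-Glo luminescence. Media-only wells were set as complete cell-killing and DMSO as no toxicity.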
HT1080NT lethal = kills 2HG-producing HT-1080-NT fibrosarcoma cells; HT-1080-NT fibrosarcoma viability, CellTiter-Glo ATP luminescence, 48 h; Potency, µM (titrated, usually from 46.1 µM), inactives show at the highest dose activity, negative = less viability, usual class: cytotoxic; hit rate 1.6% among 360,000;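 also: NT is the 2HG producing partner of a matched IDH1 knockdown line; 0% = DMSO-treated cells and -100% = media-only wells without cells; nearly all actives have a fitted effect of over 55% in size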
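A 48-hour cytotoxicity screen used HT-1080-NT cells plated 2 hours before compound delivery. ATP-based CellTiter-Glo luminescence measured viability, normalized to DMSO and no-cell controls.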
KB-V1 cytotox = KB-V1 MDR subline cytotoxicity. Potency, µM (highest dose often 46.1 µM), actives largely listed as cytotoxic. KB-V1 MDR cells viability, CellTiter-Glo, 72 h. hit rate 3.4% among 400,000; also: % is scaled to controls: 0 for no effect and ±100 for the full control effect; nearly all actives have a fitted effect of over 60% in size
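Luminescent ATP read-out (CellTiter-Glo, 10 min) measures survival of drug-selected KB-V1 MDR cells after 72 h, 37 degrees C compound exposure. Medium: phenol-red-free DMEM, 10% FBS. Values from fitted concentration-response curves.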
HT1080 IDH1KD tx = kills HT-1080 cells with IDH1 knockdown | HT-1080 IDH1 knockdown viability, ATP luminescence, 48 h | Potency, µM (top dose mostly 46.1 µM), without a hit: top-dose activity, negative = toxicity, usual class: cytotoxic | hit rate 2% among 360,000 | AID 686971;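 also: 0% = DMSO wells and -100% = cell-free medium wells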
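Viability of IDH1-knockdown HT-1080 fibrosarcoma cells was assessed by CellTiter-Glo after 48 h at 37 °C with titrated compound; concentration-effect curves were classified by fit quality and response size.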
TGFb inhibitor = blocks TGF-b signaling; HepG2 CAGA-GFP TGF-b/SMAD3 reporter, GFP fluorescence, 18 h; TGF-beta stimulated, 500 pg/mL final; Potency, µM (doses to about 46.1 µM), for the others: top-dose activity, negative = inhibition, most hits filed as inhibitors; hit rate 1.2% among 410,000; AID 588855; also: % is scaled to controls: 0 for no effect and ±100 for the full control effect; nearly all actives have a fitted effect of over 65% in size
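Per well, imaged GFP fluorescence of HEPG2 CAGA-GFP cells gives the signal; cells get compound, then TGF-beta (500 pg/mL final), 18 h at 37 degrees C; %Activity versus -TGF-beta and +DMSO controls.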
* hit, by the source's call; ! = not confirmed by another sample; [ ] = dose if it differs, or a comment. An excerpt weighted towards active compounds, which were near 6.6% of everything screened. Calls follow the shape of the dose curve; as a rule, active = well fitted curve in the direction sought with a large enough effect; inconclusive = small, poorly fitted or top-dose-only effect, or another doubt; inactive = no such curve, though single readings can be large; an effect the other way counts as inactive or inconclusive. Potency is read from the fitted curve at half-maximal effect.

For C=CCn1c(SCC(=O)N(CC)c2c(N)n(Cc3ccccc3)c(=O)[nH]c2=O)nnc1-c1ccccc1OC the results were KB-3-1 tox inactive, HepG2 tox -8%, HT1080NT lethal 14%, KB-V1 cytotox inactive, HT1080 IDH1KD tx 11% and TGFb inhibitor 15%.
`CCCN(CCC)c1nc(-c2ccccn2)nc2ccccc12` gave KB-3-1 tox 4.6µM*, HepG2 tox -54%, HT1080NT lethal inconclusive, KB-V1 cytotox 2.9µM*, HT1080 IDH1KD tx 9.2µM* and TGFb inhibitor inconclusive.
Screening Cn1cccc1C(=O)Nc1nc(-c2ccccn2)cs1 returned KB-3-1 tox 10µM*, HepG2 tox -37%, HT1080NT lethal inconclusive, KB-V1 cytotox inconclusive, HT1080 IDH1KD tx inconclusive and TGFb inhibitor -13%.
For CC(=O)Nc1ccc(NC(=O)c2nc(SCc3ccccc3F)ncc2Cl)cc1 the results were KB-3-1 tox inconclusive, HepG2 tox -48%, KB-V1 cytotox inactive and TGFb inhibitor 0%.
Screening CCOc1ccccc1Nc1sc(C(=O)c2ccccc2)c(N)c1C(=O)Nc1ccc(F)cc1 returned KB-3-1 tox inactive, HepG2 tox -33%, KB-V1 cytotox inconclusive and TGFb inhibitor 14µM*.
For CCOc1ccc2c(c1)nc(SCC(=O)c1cccs1)n2C the results were KB-3-1 tox inactive, HepG2 tox 3%, HT1080NT lethal 5%, KB-V1 cytotox inconclusive, HT1080 IDH1KD tx 3% and TGFb inhibitor 3%.
Screening COc1ccccc1NC(=O)C1=C(C)Nc2c(C(=O)Nc3ccc(F)cc3)cnn2C1c1ccc(Cl)cc1 (stereo not given) returned HepG2 tox -8% and TGFb inhibitor -11%.
`COc1cc(/C=C/C(=O)OCC(=O)N2CC3(C)CC2CC(C)(C)C3)ccc1O` (stereo not given) gave KB-3-1 tox inactive, HepG2 tox -18%, HT1080NT lethal -20%, KB-V1 cytotox inactive, HT1080 IDH1KD tx -27% and TGFb inhibitor 1%.
For CCn1c(COc2ccc(C)cc2)nnc1SCc1nc2ccccc2[nH]1 the results were KB-3-1 tox inactive, HepG2 tox -30%, HT1080NT lethal -17%, KB-V1 cytotox 2.6µM*, HT1080 IDH1KD tx inconclusive and TGFb inhibitor -1%.
CC(=O)Nc1ccc(-c2ccnc3c2CC(C(=O)NCc2ccccc2)O3)cc1 (stereo not given) was read as KB-3-1 tox 0.065µM*, HepG2 tox 0%, HT1080NT lethal inconclusive, KB-V1 cytotox 1.3µM*, HT1080 IDH1KD tx inconclusive and TGFb inhibitor inconclusive.
`COc1ccc(C(=O)C[C@@H]2OC[C@H](C(C)C)N2S(=O)(=O)c2ccc(C)cc2)cc1OC` gave KB-3-1 tox inactive, HT1080NT lethal 0%, KB-V1 cytotox 21µM* and HT1080 IDH1KD tx -8%.
Screening CC/C(C)=N/Nc1cccc([N+](=O)[O-])c1 returned KB-3-1 tox inactive, HepG2 tox -4%, HT1080NT lethal inconclusive, KB-V1 cytotox inactive, HT1080 IDH1KD tx 9.2µM* and TGFb inhibitor -8%.
Cc1ccc(-n2nc3c(=O)n(C(C)C(=O)NCc4ccc(Cl)cc4)nc(C)c3c2C)cc1 (stereo not given) was read as KB-3-1 tox 8.2µM*, HepG2 tox -20%, HT1080NT lethal 0%, KB-V1 cytotox inactive, HT1080 IDH1KD tx 4% and TGFb inhibitor inconclusive.
For Cc1cc(Br)ccc1NC(=O)CSc1c2c(nc3ccccc13)CCC2 the results were HepG2 tox -69% and TGFb inhibitor inconclusive.
Screening CCC(=O)OCC(=O)N=c1sccn1Cc1ccccc1Cl returned KB-3-1 tox inactive, HepG2 tox -6%, HT1080NT lethal -2%, KB-V1 cytotox inactive, HT1080 IDH1KD tx 2% and TGFb inhibitor -6%.
For CCn1c(=O)c(C(=O)CN(C)CC(=O)Nc2cccc(F)c2)c(N)n(Cc2ccccc2)c1=O the results were KB-3-1 tox inconclusive, HepG2 tox -25%, HT1080NT lethal -27%, KB-V1 cytotox inactive, HT1080 IDH1KD tx inconclusive and TGFb inhibitor -30%.
`O=C(NC1CCCCC1)N1CCCC(c2nc3ccccc3[nH]2)C1` (stereo not given) gave KB-3-1 tox inactive, HepG2 tox 22%, HT1080NT lethal -16%, KB-V1 cytotox 21µM*, HT1080 IDH1KD tx -6% and TGFb inhibitor -16%.
Screening Cc1cc(C(=O)CN2C(=O)C(=O)N(CC(C)C)C2=O)c(C)n1C1CC1 returned KB-3-1 tox inactive, HepG2 tox -6%, HT1080NT lethal 13%, KB-V1 cytotox 18µM*, HT1080 IDH1KD tx 1% and TGFb inhibitor 0%.
Screening CC1CC(C)CN(c2oc(-c3ccco3)nc2C#N)C1 (stereo not given) returned KB-3-1 tox inactive, HepG2 tox -12%, HT1080NT lethal -1%, KB-V1 cytotox 21µM*, HT1080 IDH1KD tx -6% and TGFb inhibitor 0%.
Cc1c(CCOC(=O)C23CC4(C)CC(C)(CC(C)(C4)C2)C3)sc[n+]1CC(=O)c1ccccc1 was read as KB-3-1 tox inconclusive, HepG2 tox 20µM*, HT1080NT lethal inconclusive, KB-V1 cytotox inconclusive, HT1080 IDH1KD tx inconclusive and TGFb inhibitor 10µM*.
For CCOc1ccc(-c2cnc(NCc3ccc(OC)cc3OC)n2C)cc1 the results were KB-3-1 tox inactive, HepG2 tox -42%, KB-V1 cytotox inactive and TGFb inhibitor -19%.
For CCCC(C(=O)NCc1ccco1)N(C(=O)CNS(=O)(=O)c1ccccc1)c1ccc(OC)cc1 (stereo not given) the results were KB-3-1 tox inactive, HepG2 tox -5%, HT1080NT lethal 1%, KB-V1 cytotox inactive, HT1080 IDH1KD tx -4% and TGFb inhibitor -8%.
CN(C)c1ccc(CCc2ccnc3ccccc23)cc1 was read as KB-3-1 tox inactive, HepG2 tox -32%, KB-V1 cytotox inactive and TGFb inhibitor 0%.
CC(=O)NCCNc1nc(NCc2cccs2)nc2ccsc12 was read as KB-3-1 tox inactive, HepG2 tox -1%, HT1080NT lethal -2%, KB-V1 cytotox inactive, HT1080 IDH1KD tx 11% and TGFb inhibitor -1%.
Screening N#C/C(=C\c1cn(CC(=O)N2CCCCC2)c2ccccc12)C(=O)NCc1ccc2c(c1)OCO2 returned KB-3-1 tox inactive, HepG2 tox 29%, HT1080NT lethal 4%, KB-V1 cytotox 26µM*, HT1080 IDH1KD tx 6% and TGFb inhibitor 11%.
